Results from PubChem BioAssay (NCATS).
Results filed as inconclusive are left out. Where a call stands in place of a potency, no number is given. Calls of active or inactive are those of the source. Unless noted, calls follow the shape of the dose curve; as a rule, active = well fitted curve in the direction sought with a large enough effect; inconclusive = small, poorly fitted or top-dose-only effect, or another doubt; inactive = no such curve, though single readings can be large; an effect the other way counts as inactive or inconclusive.

What was measured:
[1] = test system: Zika virus NS2B-NS3 protease; test: Primary screen GU AMC qHTS for Zika virus inhibitors (AID 1347154); also: nearly all actives have a fitted effect of over 70% in size
In short: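 Unlinked Zika NS2B hydrophilic domain/NS3 protease domain noncovalent complex (25 nM final) in 10 mM Tris-HCl pH 8.0, 0.01% Tween 20, with AMC peptide substrate. Fluorescence (ex 340, em 450 nm) change over 15 min, room temperature; percent inhibition fitted to 4-parameter Hill equation.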

[2] = qHTS to identify inhibitors of the type 1 interferon - major histocompatibility complex class I in skeletal muscle: primary screen against the NCATS Mechanism Interrogation Plate v5.0 (MIPE) Libary (AID 1347411); also: nearly all actives have a fitted effect of over 65% in size
In short: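 Immortalized human C25cl48 myoblasts with HiBit knocked into endogenous HLA-B*08:01 were stimulated with 4.0 ng/ml IFN-beta and exposed to compounds (11-point 1:3 titration, top 46 uM final) for 24 hrs at 37 C; HiBiT lytic luminescence measured.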

[3] = Primary qHTS for small molecule stabilizers of the endoplasmic reticulum resident proteome: Secreted ER Calcium Modulated Protein (SERCaMP) assay (AID 1508630)
In short: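 GLuc-SERCaMP-expressing SH-SY5Y cells, pretreated 16 h with compound, are challenged with thapsigargin to empty ER calcium stores; after 4 h, coelenterazine is added directly to the medium and luminescence is imaged.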

[4] = target: Cytochrome P450 2D6 (Homo sapiens) (UniProt P10635); test: Cytochrome P450 family 2 subfamily D member 6 (CYP2D6) small molecule antagonists: luciferase biochemical (cell-free) qHTS assay (AID 1645840; active = well fitted curve in the direction sought with a large enough effect in the repeat runs; an effect the other way counts as inactive or inconclusive; also: potency is read from the fitted curve at half-maximal effect; nearly all actives have a fitted effect of over 55% in size)
Cytochrome P450 2D6 (Homo sapiens), sequence (P10635 whole entry, looked up): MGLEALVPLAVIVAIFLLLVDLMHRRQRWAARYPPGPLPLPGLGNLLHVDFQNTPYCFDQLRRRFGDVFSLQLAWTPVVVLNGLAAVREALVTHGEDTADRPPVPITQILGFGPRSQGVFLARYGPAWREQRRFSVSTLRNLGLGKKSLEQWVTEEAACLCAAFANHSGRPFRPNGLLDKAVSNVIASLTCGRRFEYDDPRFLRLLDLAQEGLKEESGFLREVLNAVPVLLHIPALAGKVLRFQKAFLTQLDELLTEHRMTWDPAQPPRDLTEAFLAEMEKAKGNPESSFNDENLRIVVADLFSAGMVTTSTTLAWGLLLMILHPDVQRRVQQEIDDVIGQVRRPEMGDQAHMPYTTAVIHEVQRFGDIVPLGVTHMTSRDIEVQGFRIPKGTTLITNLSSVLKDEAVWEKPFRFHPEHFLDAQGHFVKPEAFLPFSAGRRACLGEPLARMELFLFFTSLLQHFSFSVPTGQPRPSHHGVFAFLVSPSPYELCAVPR
In short: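 P450-Glo luminescent screen: recombinant CYP2D6 enzyme–proluciferin substrate mix preincubated with compound 10 min at room temperature, then NADPH regeneration added for 1 h at room temperature. Detection reagent added for 20 min; luciferin light read as relative luminescence units.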

[5] = target: Cytochrome P450 2C9 (Homo sapiens) (UniProt P11712); test: Cytochrome P450 family 2 subfamily C member 9 (CYP2C9) small molecule antagonists: luciferase biochemical (cell-free) qHTS assay (AID 1645842; active = well fitted curve in the direction sought with a large enough effect in the repeat runs; an effect the other way counts as inactive or inconclusive; also: potency is read from the fitted curve at half-maximal effect; nearly all actives have a fitted effect of over 55% in size)
Cytochrome P450 2C9 (Homo sapiens), sequence (P11712 whole entry, looked up): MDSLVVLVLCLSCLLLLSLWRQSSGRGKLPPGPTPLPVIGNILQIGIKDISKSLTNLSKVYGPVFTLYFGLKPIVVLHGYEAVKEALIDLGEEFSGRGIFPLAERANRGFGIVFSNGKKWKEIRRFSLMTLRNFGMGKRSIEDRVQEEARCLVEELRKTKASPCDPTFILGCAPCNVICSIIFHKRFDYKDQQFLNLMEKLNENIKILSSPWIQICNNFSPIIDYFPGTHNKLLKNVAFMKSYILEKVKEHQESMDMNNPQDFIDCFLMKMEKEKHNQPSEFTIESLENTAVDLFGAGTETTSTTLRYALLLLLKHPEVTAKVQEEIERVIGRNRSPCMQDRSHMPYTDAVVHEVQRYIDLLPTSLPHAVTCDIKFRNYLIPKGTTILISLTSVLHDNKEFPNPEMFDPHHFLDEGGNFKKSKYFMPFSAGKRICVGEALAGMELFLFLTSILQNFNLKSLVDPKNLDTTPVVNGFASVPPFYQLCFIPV
In short: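 Luminescence, after 20 min with luciferin detection reagent, reflected CYP2C9 turnover during a 1 h NADPH-driven reaction at 37C. Enzyme-substrate mix contained 0.4% bovine serum albumin and was preincubated with compound 10 min at room temperature.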

[6] = target: Glutathione peroxidase 1 (Homo sapiens) (UniProt P07203); test: Primary qHTS Assay for Inhibitors of Recombinant Selenoprotein Glutathione Peroxidase 1 (GPX1) (AID 1845191); also: nearly all actives have a fitted effect of over 65% in size
Glutathione peroxidase 1 (Homo sapiens), sequence (P07203 whole entry, looked up): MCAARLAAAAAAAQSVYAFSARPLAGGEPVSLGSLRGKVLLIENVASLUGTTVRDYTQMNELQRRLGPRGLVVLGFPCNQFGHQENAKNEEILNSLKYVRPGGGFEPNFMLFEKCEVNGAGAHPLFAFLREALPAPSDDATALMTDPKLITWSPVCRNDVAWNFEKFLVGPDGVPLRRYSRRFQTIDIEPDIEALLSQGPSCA
In short: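 Recombinant GPX1 (10 nM final) was preincubated with compound for 30 min at room temperature, then reacted with 1 mM GSH, 0.5 mM CHP, 0.5 mM NADPH and 100 nM glutathione reductase; NADPH fluorescence (340/450 nm) was read at 0 and 15 min.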

[7] = qHTS drug screen for cell cycle checkpoint inhibitors in PARPi-resistant BRCA-mutant ovarian cancer cell lines. (AID 1963452; calls by dose curve); conditions: PEO1/OlaR viability, CellTiter-Glo luminescence, 96 h, stronger effect = lower value
In short: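 PEO1, PEO4 and PEO1/OlaR ovarian cancer cells, 600 per well, exposed 96 h at 37C to a dilution series. Viability read by CellTiter-Glo luminescence, normalized to DMSO and empty wells; activity summarized as Z-AUC.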

Row | SMILES | Potency [1] | Potency [2] | Potency [3] | Potency [4] | Potency [5] | Potency [6] | Z-AUC [7] | Z-AUC ([7]; measured here: PEO1 parental Z-AUC) | Z-AUC ([7]; measured here: PEO4 Z-AUC)
1 | N#C/C(=C(/N)Sc1ccc(N)cc1)c1ccccc1C(F)(F)F | inactive | inactive | inactive | 16.9 µM (active) | 9.52 µM (active) | inactive | -0.578 (inactive) | -0.277 | -0.614
2 | CC[C@@H]1Cn2c(c3nc(-c4cc(Cl)cc(Cl)c4Cl)nc-3n(C)c2=O)N1 | inactive | – | – | – | – | – | – | – | –
